High-throughput results (PubChem BioAssay)
In the library only some 3.1% were active in any assay of this set; here they are far more common.
uPA surface inh: inhibitors of cell surface uPA generation. Potency, µM (titrated, usually from 38.3 µM), for inactives: at the highest dose activity change, negative = inhibition, most hits filed as inhibitors. 330,000 compounds, 0.31% hits. cell surface uPA generation assay, qHTS. AID 540303; active means well fitted inhibition curve with a large enough effect; inconclusive means small, poorly fitted or top-dose-only effect; inactive means no such curve, though single readings can be large or run the other way; tested in mouse RAW 264.7 cells; further: potency means the concentration at half of the fitted maximal effect; on the % scale 0 is the no-effect control and ±100 the full control effect; nearly all actives have a fitted effect of over 55% in size
DRD3 antagonist: antagonists of human D3 dopamine receptor. AID 652054. 360,000 compounds, 2.5% hits. D3R cells, DiscoveRx beta-arrestin luminescence, antagonist mode; hits give low values. max response, negative = inhibition, %; in the data active means max response below about -50%; inconclusive means no clear call, values can overlap the other calls; further: on the % scale 0 is the no-effect control and ±100 the full control effect
Target sequence (P35462 whole entry, looked up): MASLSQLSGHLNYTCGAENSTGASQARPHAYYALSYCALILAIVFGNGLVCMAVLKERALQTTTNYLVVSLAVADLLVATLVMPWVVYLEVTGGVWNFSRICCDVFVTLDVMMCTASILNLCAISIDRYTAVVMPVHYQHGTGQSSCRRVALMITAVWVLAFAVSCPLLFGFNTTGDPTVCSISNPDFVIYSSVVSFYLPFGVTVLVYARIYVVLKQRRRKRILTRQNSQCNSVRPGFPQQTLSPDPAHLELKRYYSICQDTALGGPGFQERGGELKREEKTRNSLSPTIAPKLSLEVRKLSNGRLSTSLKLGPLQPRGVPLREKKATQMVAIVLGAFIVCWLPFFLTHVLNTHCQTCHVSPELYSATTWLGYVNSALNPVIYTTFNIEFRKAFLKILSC
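Cells plated overnight at 1500 cells/well, then exposed to library compounds with dopamine controls for 90 minutes at 37 degrees C. DiscoveRx reagent added for 30–60 minutes at room temperature; luminescence read, quantitative HTS format.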
DRD3 agonist: D3 dopamine receptor (human) agonism; max activation, %; 410,000 compounds, 0.58% hits; D3R DiscoveRx beta-arrestin cells, luminescence, 90 min; P35462; AID 652048; in the data active means max activation above about 30%; further: 0% is about no effect
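Cells at 1500/well, incubated overnight, then treated with pinned compounds (dopamine as control) for 90 min at 37 degrees C. DiscoveRx reagent added for 30 - 60 minutes at room temperature; luminescence read.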
RGS4 inh: blocks human RGS4-accelerated GTP hydrolysis. P49798. Transcreener GDP fluorescence polarization, RGS4-accelerated GTP hydrolysis. Potency, µM (doses to about 114 µM), for inactives: at the top dose activity change, negative = inhibition, usual class: inhibitors. 390,000 compounds, 0.039% hits. AID 504845; active means well fitted inhibition curve with a large enough effect; inconclusive means small, poorly fitted or top-dose-only effect; inactive means no such curve, though single readings can be large or run the other way; further: potency means the concentration at half of the fitted maximal effect; on the % scale 0 is the no-effect control and ±100 the full control effect; nearly all actives have a fitted effect of over 75% in size
Target sequence (P49798 whole entry, looked up): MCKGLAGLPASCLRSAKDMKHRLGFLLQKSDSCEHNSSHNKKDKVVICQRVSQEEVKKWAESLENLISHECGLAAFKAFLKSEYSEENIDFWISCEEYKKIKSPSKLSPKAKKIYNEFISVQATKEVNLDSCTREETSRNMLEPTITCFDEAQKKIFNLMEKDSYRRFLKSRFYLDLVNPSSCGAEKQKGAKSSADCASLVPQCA
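MLSMR compounds (23 nl, pin-transferred) preincubated 10 min at room temperature with a 500nM (2x) first reagent, then RGS4 at 900nM (2x) plus Transcreener GDP mix added; fluorescence polarization (620/688 nm) read before and after 90 min at 30 °C.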
Starred values were filed as active, the others as inactive; ? = inconclusive; / = not tested or not shown; [ ] = dose if it differs, or a comment.

SMILES	uPA surface inh	DRD3 antagonist	DRD3 agonist	RGS4 inh
CC(C)(C)c1cc(C(=O)N/N=C/c2ccc(-c3ccccc3[N+](=O)[O-])o2)n[nH]1	-1%	?	-28	?
Cc1ccc(S(=O)(=O)N2C(=O)CCC2C(=O)Nc2ccc3c(c2)OCCO3)cc1 (configuration not stated)	2%	-65*	-6	0%
COc1cccc2c(SCC(=O)N/N=C/c3ccccc3)cc(C)nc12	-7%	5	-1	-45%
CCCCN(CC)CCCNC(=S)Nc1ccc2nc(N3CCN(CC)CC3)cc(C)c2c1	0%	-54*	12	-15%
Cc1ccc(NC(=O)COC(=O)c2cccc3c2C(=O)c2ccccc2C3=O)c(C)c1	-12%	53	22	-1%
O=C(COC(=O)c1ccccc1NCCO)NCCC1=CCCCC1	0%	-64*	-15	-13%
Cc1cc(Cl)c(OCCOCCN2CCCC(C)C2)c(Br)c1 (configuration not stated)	4%	?	-14	-28%
COCc1cc(C)nc2c1C(=O)NC(c1ccc(F)cc1)N2Cc1ccccc1 (configuration not stated)	/	/	2	7%
CNCCC=C1c2ccccc2C=Cc2ccccc21	?	-77*	-81	-3%
COc1cccc(OC)c1OCC(O)CN1CCN(c2ccccc2F)CC1 (configuration not stated)	-3%	-57*	28	1%
CCOC(=O)CC(NC(=O)CCc1c(C)nc2c(-c3ccccc3)c(C)nn2c1C)c1ccc(C)cc1 (configuration not stated)	/	/	6	-15%
O=Nc1c(O)n(Cc2ccc(Cl)cc2)c2ccccc12	0%	3	2	12%
CCOC(=O)C1(CCOc2ccccc2)CCN(Cc2cccc3nonc23)CC1	-25%	-89*	-4	17%
CCCCCCCCCCCCCCCC(=O)O[C@@H]1CC(C)=C(/C=C/C(C)=C/C=C/C(C)=C/C=C/C=C(C)/C=C/C=C(C)/C=C/C2=C(C)C[C@@H](OC(=O)CCCCCCCCCCCCCCC)CC2(C)C)C(C)(C)C1	/	/	-5	/
COc1cc2[nH]c(=S)n(C3CCCC3)c(=O)c2cc1OC	-6%	36	12	-31%
CCOC(=O)c1ccc(Nc2cc(C)nc(-c3ccccc3O)n2)cc1	0%	49	68*	8%
Cc1ccc(C)c(SCC(=O)NNC(=O)c2ccccc2)c1	2%	4	19	-4%
Cc1cc(C)c2c(CN(C)Cc3ccccc3)cc(=O)oc2c1	/	-1	1	/
CCc1nc2ccc(C(=O)NCCCN3CCN(c4ccccc4F)CC3)cc2nc1CC	-8%	-66*	18	24%
COc1ccccc1C(C)NCC(=O)Nc1c(F)cccc1F (configuration not stated)	/	-56*	-28	6%
Cc1ccc(CN2CCC(C)(Oc3ccc(Cl)cc3)C2)cc1 (configuration not stated)	/	-95*	-15	/
CCc1nnc(NS(=O)(=O)c2ccc(NC(=S)NC(=O)c3ccccc3)cc2)s1	2%	-29	1	?
O=[N+]([O-])c1ccc(SNc2ccccc2)c([N+](=O)[O-])c1	0%	-18	-13	-2%
Cc1ccc(C)c2[nH]c(=O)c(C(c3nnnn3C(C)(C)C)N3CC=C(c4ccc(F)cc4)CC3)cc12 (configuration not stated)	-1%	-51*	-1	28%
CCOC1=C2[C@H](c3ccccc3)N(S(=O)(=O)c3ccc(C)cc3)[C@H](C(C)C)[C@H]2n2c(=O)n(-c3ccccc3)c(=O)n2C1	/	-55*	-11	/
SMILES	uPA surface inh	DRD3 antagonist	DRD3 agonist	RGS4 inh
C/C1=C2N=C(/C=C3N=C(/C(C)=C4\[N-][C@@](C)([C@@H]5N=C1[C@](C)(CCC(=O)NCC(C)OP(=O)(O)O[C@H]1[C@@H](O)[C@@H](n6cnc7cc(C)c(C)cc76)O[C@@H]1CO)[C@H]5CC(N)=O)[C@@](C)(CC(N)=O)[C@@H]4CCC(N)=O)[C@@](C)(CC(N)=O)[C@@H]\3CCC(N)=O)C(C)(C)[C@@H]/2CCC(N)=O.CC(=O)O.[Co] (some centres not stated)	/	/	-24	/
Cc1cc(N2CCCC2)ccc1/C=C1\NC(=S)N(C)C1=O	-10%	0	-17	?
COc1cccc(=O)c2c(C)n(-c3cc(C)cc(C)c3)c(C)c12	1%	-65*	6	-19%
O=C(Cn1cccc1C(=O)c1ccccc1)NCCCN1CCOCC1	3%	15	4	8%
CCCCN(c1ccccc1)S(=O)(=O)c1cc2c3c(c1)C(C)C(=O)N3CCC2 (configuration not stated)	/	/	-18	5%
Cc1ccn(C(=O)c2cc3c(C)nn(-c4ccccc4)c3s2)n1	-2%	-52*	1	16%
O=C(NCCNCc1ccc(F)cc1)c1ccco1	2%	-66*	-6	-15%
C#CCN(C#N)c1nc(NCC)nc(NC(C)C)n1	25%	-6	-4	0%
O=C(c1ccc(Cl)c(S(=O)(=O)Nc2ccc(F)cc2)c1)N1CCN(c2ccccn2)CC1	/	33	38*	18%
CC1CCCN(CCCNC(=O)c2nn(C)c3c2CSc2ccccc2-3)C1 (configuration not stated)	3%	-66*	-17	13%[11.4 µM]
Cc1cccc(/C=C(\C#N)c2nc3ccccc3c(=O)[nH]2)c1	/	/	34*	-13%
CCN1CCCC1CNC(=O)c1ccc2c(c1)N(Cc1ccccc1F)C(=O)c1ccccc1S2(=O)=O (configuration not stated)	?	13	-13	-10%
COc1ccc(CC(=O)NCC(c2cccs2)S(=O)(=O)c2ccc(Cl)cc2)cc1 (configuration not stated)	/	/	3	-8%
CCCCC(=O)NC(c1ccc(N(CC)CC)cc1)c1ccc2cccnc2c1O (configuration not stated)	-9%	-4	32*	12%[56.9 µM]
CCCCCC1Nc2cc(C(F)(F)F)c(S(N)(=O)=O)cc2S(=O)(=O)N1 (configuration not stated)	/	/	0	/
COc1cccc(CNC(=O)C2Cc3cc(S(=O)(=O)N4CCCCCC4)ccc3N2C(C)=O)c1 (configuration not stated)	/	/	0	-7%
O=C(/C=C/c1ccccc1)CCN1CCOCC1	34%	-15	-10	-113%
CCN(CC)CCN(Cc1cc2ccc(C)cc2[nH]c1=O)C(=S)Nc1ccccc1C(=O)OC	-2%	-84*	-19	-21%
CCC1CCC(N2CCN(c3ccccc3F)CC2)CC1 (configuration not stated)	1%	-77*	-15	3%
O=C(COC(=O)c1cccc(-n2cnnn2)c1)c1ccc(F)cc1	-3%	8	-7	15%
CN(C)C(CNC(=O)c1cccc(S(=O)(=O)N2CCN(c3ccc(F)cc3)CC2)c1)c1ccccc1 (configuration not stated)	-11%	-81*	-16	21%
COc1ccc(CCN2CC(C(=O)OCC(=O)c3c(N)n(CC(C)C)c(=O)n(C)c3=O)CC2=O)cc1OC (configuration not stated)	/	46	14	/
O=C(NC1CCN(Cc2ccccc2)CC1)c1ccccc1OCc1ccccc1Cl	-5%	-105*	-22	0%
Cc1c(C(=O)NCc2ccc(F)cc2)sc(=O)n1Cc1ccc(C(=O)c2ccccc2)cc1	/	-12	2	/
Cn1c(Cn2c(=O)sc3ccccc32)nnc1SCC(=O)NCc1ccccc1	-2%	-63*	-9	-12%
COc1ccccc1N=c1scc(-c2ccc3c(c2)NC(=O)CO3)n1CC1CCCO1 (configuration not stated)	-10%	-75*	-13	-28%
COc1ccc(NC(=O)CSc2nc(-c3cccc(C)c3)[nH]c2-c2ccccc2)cc1OC	/	/	-4	-12%
Cc1ccc2c(c1)C(=O)C(=O)N2Cc1ccc(OCCC(C)C)cc1	/	/	-18	0%
O=S(=O)(NNc1ncc(C(F)(F)F)cc1Cl)c1ccc(F)cc1F	3%	1	2	-10%
